Screening data as filed in PubChem BioAssay.
uPA surface inh – qHTS for Inhibitors of Cell Surface uPA Generation | cell surface uPA generation assay, qHTS | Potency, µM (doses to about 38.3 µM), for inactives: at the top dose activity change, negative = inhibition, usual class: inhibitors | 330,000 compounds, 0.31% hits | AID 540303, 2011; active = well fitted inhibition curve with a large enough effect; inconclusive = small, poorly fitted or top-dose-only effect; inactive = no such curve, though single readings can be large or run the other way; tested in mouse RAW 264.7 cells; note: potency is the fitted concentration of half-maximal effect; nearly all actives have a fitted effect of over 55% in size
IL1B secr inh – qHTS for Inhibitors of Inflammasome Signaling: IL-1-beta AlphaLISA Primary Screen | THP-1 LPS/ATP IL-1B secretion, AlphaLISA, 16 h; hits give low values | activity change, % at 57.5 µM | 360,000 compounds, 4.7% hits | AID 743279, 2014; in the data active = activity change below about -50%; inconclusive = mostly about -30% to -49%
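Secreted IL-1B measured by AlphaLISA bead assay after 16 h compound exposure of THP-1 cells; compounds (final up to 57.5 uM) added 1 h before LPS (250 ng/mL) and ATP (1.25 mM) stimulation; lower signal means less secretion.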
HT1080-NT tox – qHTS for induction of synthetic lethality in tumor cells producing 2HG: qHTS for the HT-1080-NT fibrosarcoma cell line. AID 686970, 2013. 360,000 compounds, 1.6% hits. Potency, µM (top dose mostly 46.1 µM), for inactives: at the highest dose activity, negative = less viability, most hits filed as cytotoxic. HT-1080-NT fibrosarcoma viability, CellTiter-Glo ATP luminescence, 48 h;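 note: NT is the 2HG producing partner of a matched IDH1 knockdown line; potency is the fitted concentration of half-maximal effect; 0% = DMSO-treated cells and -100% = media-only wells without cells; nearly all actives have a fitted effect of over 55% in size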
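Toxicity toward the 2HG-producing NT line was scored as %Activity, normalised to DMSO and no-cell wells, from CellTiter-Glo luminescence after 48 hours' treatment.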
DT40 TDP1 no CPT – qHTS for Inhibitors of human tyrosyl-DNA phosphodiesterase 1 (TDP1): qHTS in cells in absence of CPT. DT40 Tdp1-/- hTDP1 cells, no CPT, ATP luminescence, 48 h. Potency, µM (doses to about 46.2 µM), without a hit: at the top dose activity change, negative = growth inhibition, usual class: inhibitors. 420,000 compounds, 15% hits. AID 686978, 2013; note: potency is the fitted concentration of half-maximal effect; nearly all actives have a fitted effect of over 55% in size
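DT40 Tdp1-/-;hTDP1 cells, no CPT (DMSO vehicle only), 400 cells/well; compounds pin-transferred; ≥48 hr, 37 °C; CellTiter-Glo 30 min RT dark, luminescence read.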
DT40 TDP1 CPT – qHTS for Inhibitors of human tyrosyl-DNA phosphodiesterase 1 (TDP1): qHTS in cells in presence of CPT; AID 686979, 2013; 420,000 compounds, 12% hits; Potency, µM (top dose mostly 46.2 µM), without a hit: top-dose activity change, negative = growth inhibition, usual class: inhibitors; chicken DT40 Tdp1-/-;hTDP1 cells + 20 nM CPT, ATP luminescence, 48 h; note: potency is the fitted concentration of half-maximal effect; nearly all actives have a fitted effect of over 55% in size
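Cell growth measured by CellTiter-Glo luminescence after a minimum 48 h, 37 C compound exposure with 20 nM CPT in Tdp1-knockout DT40 cells stably expressing hTDP1, seeded 400/well; qHTS titration format.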
HT1080 IDH1KD tx – qHTS for induction of synthetic lethality in tumor cells producing 2HG: qHTS for the HT-1080-IDH1KD cell line; 360,000 compounds, 2% hits; HT-1080 IDH1 knockdown viability, ATP luminescence, 48 h; Potency, µM (highest dose often 46.1 µM), without a hit: at the top dose activity, negative = toxicity, most hits filed as cytotoxic;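 note: potency is the fitted concentration of half-maximal effect; 0% = DMSO wells and -100% = cell-free medium wells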
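CellTiter-Glo luminescence after 48 h compound exposure at 37 degrees C of IDH1-knockdown HT-1080 cells in 5% FBS RPMI. %Activity scaled between DMSO wells and cell-free media wells, with curves fitted and assigned curve classes.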
Active calls of the source: *; ? = inconclusive; . = not tested or not shown; [ ] = remark or other dose. Only some compounds are listed: those with a hit (about 19% of all), similar ones and a draw of the others. Unless noted, calls come from the whole dose curve; as a rule, active = well fitted curve in the direction sought with a large enough effect; inconclusive = small, poorly fitted or top-dose-only effect, or another doubt; inactive = no such curve, though single readings can be large; an effect the other way counts as inactive or inconclusive. Unless noted, % is set by controls: 0 for no effect and ±100 for the full control effect.

SMILES	uPA surface inh	IL1B secr inh	HT1080-NT tox	DT40 TDP1 no CPT	DT40 TDP1 CPT	HT1080 IDH1KD tx
O=C(NCCc1csc2nc(-c3ccc(F)cc3)nn12)c1ccco1	.	.	.	16µM*	?	.
CC(C)(O)CN(C(=O)C(c1ccccc1)c1ccccc1)C1CCCCC1	11%	-63*	5%	?	?	13%
COc1ccc(NC(=O)C[C@H]2C(=O)N(c3ccc(Br)cc3)C[C@@H]2CSC)cc1	.	-20	-20%	23µM*	?	-29%
CCSC1(SCC)N=C(N)C2(C#N)C(c3ccc(F)cc3)C12C#N (configuration not stated)	-14%	-109*	?	21µM*	?	?
CC[C@H](NC(=O)CC[C@H]1O[C@@H](n2cnc3c(NC(=O)c4ccccc4)ncnc32)[C@H](O)[C@@H]1O)c1ccccc1	.	0	29%	-1%	-29%	7%
OCCC1CN(C2CCN(c3ccccc3)CC2)CCN1Cc1ccc(F)c(F)c1 (configuration not stated)	0%	-8	11%	-21%	-8%	5%
COc1ccc(-n2nnnc2C(CCc2ccccc2)N2CCN(C/C=C/c3ccccc3)CC2)cc1 (configuration not stated)	.	.	?	16µM*	?	?
O=[N+]([O-])c1cccc(C=NNc2ccccc2)c1	-2%	-65*	-20%	?	-1%	?
NC(=S)N=Nc1c(O)n(Cc2ccc(F)cc2)c2ccccc12	?	0	-25%	?	16µM*	-29%
CC(=O)Nc1ccc(N=C(C2=C(O)c3ccccc3C2=O)c2ccccc2)cc1	?	-12	-25%	?	3.3µM*	?
COc1ccc(NC(=O)CCc2c(C)nc3c(c2C)c(=O)n(C)c(=O)n3C)c(OC)c1	.	.	.	?	-9%	.
C[C@H](CO)N1C[C@H](C)[C@H](CN(C)S(C)(=O)=O)OCc2cnnn2CCCC1=O	.	26	17%	3%	-3%	13%
COc1cccc(CNC(=O)c2c(OC)cc(=O)n3c2CCN(C(=O)C2CC24CCCCC4)CC3)c1 (configuration not stated)	.	.	.	-15%	0%	.
O=C(Nc1ccncc1)Nc1ccc(Cl)cc1	-5%	-94*	-15%	?	?	-10%
Cc1cccc(NS(=O)(=O)c2cccc(C(=O)NCC3(N4CCOCC4)CCCCC3)c2)c1	-1%	-25	7%	?	?	-1%
Cc1ccc(CN2c3ccccc3-c3nc(SCC(=O)NCc4ccccc4)ncc3S2(=O)=O)cc1	.	.	.	-7%	-18%	.
CCOc1cc(C(=S)N2CCCC2)ccc1OC	1%	5	12%	8%	13%	7%
COc1cc(OC)c(NC(=O)C(CC(C)C)N2Cc3ccccc3C2=O)cc1Cl (configuration not stated)	.	.	.	?	15µM*	.
CCN1C/C(=C/c2ccc(OC)c(O)c2)C(=O)/C(=C/c2ccc(OC)c(O)c2)C1	?	-72*	?	12µM*	13µM*	?
CCOCCCN1CN(Cc2ccccc2)CNC1=S	-1%	5	-5%	6%	8%	-1%
Cc1cccc(C)c1NC(=S)N1CCCN(Cc2ccc(F)cc2)C1	5%	-51*	-27%	?	0%	-14%
COC(=O)C1=C(C)NC(=O)/C1=C\c1cc(C)n(-c2cccc(C)c2)c1C	6%	?	3%	16µM*	?	16%
COc1ccc(CN2C(=O)NC3(CCCCCC3)C2=O)cc1F	13%	5	10%	15µM*	16µM*	8%
CN(C(=O)COC(=O)CNC(=O)CNC(=O)c1ccc(Cl)cc1Cl)c1ccccc1	-10%	-143*	-1%	?	-20%	0%
CC1=CC(C)(C)NC(=S)N1c1ccc(N(C)C)cc1	5%	-4	8%	-23%	-2%	4%
SMILES	uPA surface inh	IL1B secr inh	HT1080-NT tox	DT40 TDP1 no CPT	DT40 TDP1 CPT	HT1080 IDH1KD tx
Cc1ccccc1Cn1c(C(=O)OC(C)C)cc2c1ccn2C	-3%	-12	-5%	?	?	-13%
COc1ccc(CC(=O)Nc2ccc(-c3cn4ccccc4n3)cc2)cc1	-5%	19	?	?	13µM*	?
O=C(Cc1ccc2c(c1)OCCO2)Nc1cc(C(F)(F)F)ccc1N1CCOCC1	3%	?	-5%	?	?	4%
COc1ccc(CCNc2c3ccccc3nc3ccccc23)cc1OC	-5%	-94*	21µM*	21µM*	?	?
CC(C)[C@@H]1[C@H]2CC[C@H](C2)[C@H]1N	.	.	.	8%	14%	.
CC(NC(=O)Cn1cccc1C(=O)c1ccccc1)c1ccccc1 (configuration not stated)	3%	-10	3%	?	13µM*	-1%
Cc1ccc(NC(=O)/C=C/c2ccco2)cc1S(=O)(=O)N1CCCCCC1	0.89µM*	-19	-19%	9.2µM*	21µM*	-29%
Cc1cc(Nc2nnnn2-c2ccccc2)n(-c2ccccc2)n1	.	25	1%	-16%	?	0%
CC(=O)NC(c1ccc(Cl)cc1Cl)c1ccc2cccnc2c1O (configuration not stated)	?	154	?	4.6µM*	3.7µM*	?
CCCNC(=O)c1cc(C2CCCN(C(=O)c3ccc(NC(C)=O)cc3)C2)on1 (configuration not stated)	.	1	14%	-31%	2%	3%
CCC1(C2CCN(Cc3ccc(OC)cc3)CC2)NC(=O)N(CC2COc3ccccc3O2)C1=O (configuration not stated)	.	.	.	?	-16%[9.04 µM]	.
Cc1ccc(C(=O)Nc2ccccc2C(=O)OCc2cc(=O)n3nc(C4CC4)sc3n2)cc1	.	.	.	-12%	6%	.
COc1ccc(C(CNC(=O)c2cccc(S(=O)(=O)NCc3ccccc3)c2)N2CCOCC2)cc1 (configuration not stated)	2%	-16	0%	21µM*	?	0%
CCOC(=O)C1CCN(c2c(N3CCN(Cc4ccccc4)CC3)c(=O)c2=O)CC1	-20%	0	-1%	-14%	4%	-3%
Cc1cc(=O)c(C(=O)NCCCc2ccncc2)c2n1-c1ccccc1SC(c1cccs1)C2 (configuration not stated)	.	.	.	-19%	?	.
COc1cccc(/C=N/NC(=O)c2cc3c(OC)cccc3[nH]2)c1O	-10%	69	?	6.5µM*	5.2µM*	?
